Measured values published in PubChem BioAssay.
For some assays here: Results with a measured potency or affinity are listed apart. Calls of active or inactive are those of the source.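 How the source made its calls, unless noted: active means primary screen activator hit with a dose response curve and TRPC4 channel activation at any tested dose; inactive means no activation, no dose response, or not a primary hit.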

How the values were obtained:
[1] = system: TRPC4 beta (transient receptor potential cation channel C4), mouse; experiment: TRPC4 cation channel opening, retest – cell-based, Fluo4 calcium, HEK293 TRPC4beta/mu-opioid, duplicates, 10 µM, confirmation (AID 2426;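 active means fluorescence ratio normalized to control raised more than 50% in primary screen plus both repeat runs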); conditions: Fluo4 calcium fluorescence, at 10 µM; active compounds read high
[2] = system: transient receptor potential cation channel C4 beta (TRPC4), mouse; experiment: TRPC4 cation channel opening, second retest – cell-based, second round, Fluo4, HEK293 TRPC4beta/mu-opioid, 1 µM, confirmation (AID 2461;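 active means primary screen active and over 50% activation in each of two duplicate runs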); conditions: Fluo4 calcium fluorescence, at 1 µM; active compounds read high
[3] = system: TRPC4 (transient receptor potential cation channel C4 beta), mouse; experiment: potentiation of DAMGO EC20 TRPC4 response – cell-based, second round, Fluo-4, HEK293 TRPC4beta/mu-opioid, 1 µM, confirmation (AID 2554;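 active means primary screen hit whose fluorescence ratio, in both repeats, exceeds the weak agonist control mean by 3 SD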); conditions: DAMGO EC20, Fluo-4 calcium flux, at 1 µM; active compounds read high
[4] = system: TRPC4 beta (transient receptor potential cation channel C4), mouse; experiment: potentiation of DAMGO EC20 TRPC4 response – cell-based, Fluo-4, HEK293 TRPC4beta/mu-opioid, confirmation (AID 2555;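 active means primary screen hit whose calcium fluorescence ratio, in both repeats, exceeds the weak agonist control mean by 3 SD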); conditions: DAMGO EC20, Fluo-4 calcium flux, at 10 µM; active compounds read high
[5] = target: Short transient receptor potential channel 4 (Mus musculus) (UniProt Q9QUQ5); experiment: blockers of DAMGO-evoked TRPC4 calcium flux – cell-based, Fluo4, HEK293 TRPC4beta/mu-opioid, confirmation (AID 2636;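 active means calcium signal cut by more than 3 SD below the full-agonist control yet still positive, in both repeats and the earlier primary screen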); conditions: at 10 µM; active compounds read high
[6] = target: Short transient receptor potential channel 4 (Mus musculus) (UniProt Q9QUQ5); experiment: blockers of DAMGO-evoked TRPC4 calcium flux – cell-based, second round, Fluo4, HEK293 TRPC4beta/mu-opioid, 1 µM, confirmation (AID 2637;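 active means calcium signal ratio cut to more than 3 SD under the fully stimulated control mean yet still positive, in both repeats and the primary screen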;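 on inhibition: percent of integrated ratio relative to wells lacking test compound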); conditions: at 1 µM; active compounds read high
[7] = target: Short transient receptor potential channel 4 (Mus musculus) (UniProt Q9QUQ5); experiment: calcium entry via TRPC4 opening agents – cell-based, HEK293 TRPC4/mu-opioid, Fluo-4 calcium, dose response (AID 434937); conditions: HEK293 TRPC4 cells, Fluo-4 calcium fluorescence ratio; series mostly up to 20 µM
[8] = target: Short transient receptor potential channel 4 (Mus musculus) (UniProt Q9QUQ5); experiment: potentiation of DAMGO-evoked TRPC4 calcium signal – cell-based, HEK293 TRPC4/mu-opioid, Fluo-4 calcium, EC20 DAMGO, dose response (AID 434941;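 active means earlier screen potentiator hit that boosts the TRPC4 ion channel at some dose, with a dose response; inactive means no potentiation, no dose response, or not a prior hit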;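 further: calcium entry triggered by an EC20 dose of DAMGO at the co-expressed mu-opioid receptor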); conditions: HEK293 TRPC4/mu-opioid cells, Fluo-4 calcium fluorescence; series mostly up to 20 µM
[9] = target: Short transient receptor potential channel 6 (Mus musculus) (UniProt Q61143); experiment: TRPC6 blockade by TRPC4 inhibitor hits – cell-based, HEK293, membrane potential dye, duplicate, selectivity assay for TRPC4 inhibitor project, confirmation (AID 434948;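 active means active in primary screen and both duplicates, each dropping signal beyond three positive-control SD with fluorescence still positive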); conditions: HEK293 TRPC6, membrane potential dye fluorescence, at 10 µM, stimulated with maximal-effect acetylcholine; active compounds read high
[10] = target: Short transient receptor potential channel 6 (Mus musculus) (UniProt Q61143); experiment: TRPC6 opening by TRPC4 activator hits – cell-based, HEK293, membrane potential dye, duplicate, selectivity assay for TRPC4 activator project, confirmation (AID 434950;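 active means membrane potential signal rise above negative control mean plus 3 SD in both duplicates, also active in the earlier TRPC4 screen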); conditions: HEK293 TRPC6, membrane potential fluorescence, at 10 µM; activation: active compounds read high; outcome: activation
[11] = target: Short transient receptor potential channel 6 (Mus musculus) (UniProt Q61143); experiment: positive modulators of mouse TRPC6 channel – HEK293 cells, membrane potential dye, duplicate, selectivity assay for TRPC4 potentiator project, confirmation (AID 434952;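 active means compound raising the membrane signal above positive-control mean plus 3 SD in both repeats, and a primary screen hit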); conditions: HEK293 TRPC6, membrane potential dye fluorescence, at 10 µM, maximal acetylcholine added after compound; active compounds read high
[12] = target: Short transient receptor potential channel 4 (Mus musculus) (UniProt Q9QUQ5); experiment: calcium flux activators in TRPC4/5HT1a cells, counter-screen for TRPC4 activator project, cell-based, second counter screen, HEK293 TRPC4/5HT1a, Fluo-4 (AID 434977;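 active means calcium signal rise above buffer-control mean plus 5 SD in both duplicates, and also a hit in the primary screen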); conditions: Fluo-4 calcium flux, at 10 µM; active compounds read high
[13] = serotonin-gated TRPC4 signal block – cell-based, second counter screen, HEK293 TRPC4/5HT1a, Fluo-4, counter-screen for TRPC4 inhibitor project, confirmation (AID 434978;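 active means primary screen active whose calcium signal fell more than 3 SD beyond the full-serotonin control mean in both duplicate plates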;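 on outcome: serotonin given first at submaximal then at maximal dose after compound preincubation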); conditions: Fluo-4 calcium flux, at 10 µM, serotonin added to trigger calcium flux; active compounds read high
[14] = system: TRPC4 (mouse), co-expressed with 5HT1a in HEK293; experiment: enhancement of serotonin-evoked TRPC4 response – cell-based, second counter screen, HEK293 TRPC4/5HT1a, Fluo-4, counter-screen for TRPC4 potentiator project, confirmation (AID 434979;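 active means signal rise over 3 SD above mean of control wells given weak agonist, in both repeats and first screen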); conditions: Fluo-4 calcium flux, at 10 µM, serotonin added at its EC20 dose; active compounds read high
[15] = nonspecific calcium rise without TRPC4 – cell-based, HEK293 mu-opioid receptor line, counter-screen for TRPC4 activator project, confirmation (AID 449723;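 active means hit in primary screen, with calcium signal over 5 SD above buffer well mean in both duplicates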;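 further: counter screen cells carry the mu-opioid receptor alone and lack TRPC4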); conditions: HEK293 mu-opioid cells, Fluo-4 calcium fluorescence, at 10 µM; active compounds read high
[16] = nonspecific potentiation of DAMGO calcium response – cell-based, HEK293 mu-opioid receptor line, counter-screen for TRPC4 allosteric potentiator project, confirmation (AID 449724;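 active means calcium signal rise more than 3 SD above the low-dose agonist control mean, in both duplicate plates and the primary screen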); conditions: HEK293 mu-opioid receptor cells, Fluo-4 calcium flux, at 10 µM, compound added before EC20 DAMGO stimulus; active compounds read high

Short transient receptor potential channel 6 (Mus musculus), sequence (Q61143 whole entry, looked up): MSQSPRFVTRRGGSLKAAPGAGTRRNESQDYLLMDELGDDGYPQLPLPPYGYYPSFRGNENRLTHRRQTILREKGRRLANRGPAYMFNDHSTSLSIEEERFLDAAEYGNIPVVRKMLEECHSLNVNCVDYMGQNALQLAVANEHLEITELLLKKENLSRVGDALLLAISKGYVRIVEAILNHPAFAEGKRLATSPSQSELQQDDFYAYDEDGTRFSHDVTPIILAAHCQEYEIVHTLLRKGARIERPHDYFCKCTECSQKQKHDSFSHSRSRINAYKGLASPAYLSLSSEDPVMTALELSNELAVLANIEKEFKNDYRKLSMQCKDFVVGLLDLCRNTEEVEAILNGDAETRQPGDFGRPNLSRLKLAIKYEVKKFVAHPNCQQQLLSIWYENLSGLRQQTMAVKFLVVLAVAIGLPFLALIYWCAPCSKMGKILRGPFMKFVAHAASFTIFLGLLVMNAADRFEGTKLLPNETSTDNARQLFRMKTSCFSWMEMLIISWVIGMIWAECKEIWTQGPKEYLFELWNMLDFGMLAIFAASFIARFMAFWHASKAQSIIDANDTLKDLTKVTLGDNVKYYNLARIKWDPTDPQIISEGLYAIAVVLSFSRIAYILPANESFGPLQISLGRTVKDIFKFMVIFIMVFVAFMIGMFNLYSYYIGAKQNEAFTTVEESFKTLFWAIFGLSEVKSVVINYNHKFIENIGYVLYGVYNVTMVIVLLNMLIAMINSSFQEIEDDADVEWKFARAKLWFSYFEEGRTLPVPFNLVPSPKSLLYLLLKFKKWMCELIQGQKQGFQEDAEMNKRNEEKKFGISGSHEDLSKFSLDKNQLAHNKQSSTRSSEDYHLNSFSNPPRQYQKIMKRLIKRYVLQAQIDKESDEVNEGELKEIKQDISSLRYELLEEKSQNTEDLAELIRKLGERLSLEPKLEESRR
Short transient receptor potential channel 4 (Mus musculus), sequence (Q9QUQ5 whole entry, looked up): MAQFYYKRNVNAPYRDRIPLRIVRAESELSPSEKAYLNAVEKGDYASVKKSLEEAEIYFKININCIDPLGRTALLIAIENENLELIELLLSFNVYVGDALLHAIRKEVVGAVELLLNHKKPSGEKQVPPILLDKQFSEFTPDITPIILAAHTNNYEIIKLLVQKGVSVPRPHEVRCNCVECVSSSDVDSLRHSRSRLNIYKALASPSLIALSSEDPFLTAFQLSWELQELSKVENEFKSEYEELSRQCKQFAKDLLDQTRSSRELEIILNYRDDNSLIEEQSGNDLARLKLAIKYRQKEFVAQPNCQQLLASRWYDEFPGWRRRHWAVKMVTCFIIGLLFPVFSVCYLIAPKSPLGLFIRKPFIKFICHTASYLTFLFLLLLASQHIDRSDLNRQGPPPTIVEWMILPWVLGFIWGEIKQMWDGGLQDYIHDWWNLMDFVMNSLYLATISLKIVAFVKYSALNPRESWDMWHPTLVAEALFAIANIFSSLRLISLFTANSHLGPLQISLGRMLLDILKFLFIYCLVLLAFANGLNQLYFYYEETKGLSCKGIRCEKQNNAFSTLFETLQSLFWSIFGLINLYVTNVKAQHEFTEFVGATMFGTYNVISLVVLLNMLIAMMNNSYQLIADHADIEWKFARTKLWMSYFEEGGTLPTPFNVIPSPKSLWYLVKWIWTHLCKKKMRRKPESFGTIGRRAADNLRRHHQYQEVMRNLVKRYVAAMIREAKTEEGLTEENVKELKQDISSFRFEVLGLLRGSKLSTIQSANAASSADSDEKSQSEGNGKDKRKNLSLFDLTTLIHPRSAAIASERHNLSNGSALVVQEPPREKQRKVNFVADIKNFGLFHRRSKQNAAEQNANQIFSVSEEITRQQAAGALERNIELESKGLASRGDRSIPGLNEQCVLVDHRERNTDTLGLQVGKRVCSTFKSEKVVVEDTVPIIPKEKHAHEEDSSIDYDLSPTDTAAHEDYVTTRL

SMILES | outcome [1] | outcome [2] | outcome [3] | outcome [4] | inhibition [5] | inhibition [6] | outcome [7] | outcome [8] | outcome [9] | outcome [10] | outcome [11] | outcome [12] | inhibition [13] | outcome [14] | outcome [15] | outcome [16] | outcome [6] | outcome [13] | inhibition [9]
Cn1c(-c2ccccc2)cnc1NCc1ccc(F)cc1 | inactive | inactive | inactive | inactive | 81% (active) | 53% (active) | inactive | inactive | inactive | inactive | inactive | inactive | 25.1% (active) | inactive | inactive | inactive | – | – | –
CCN(C(=O)c1c(-c2ccccc2Cl)noc1C)C1CCCCC1 | inactive | inactive | inactive | inactive | 71% (active) | – | inactive | inactive | inactive | inactive | inactive | inactive | 38.5% (active) | inactive | inactive | inactive | inactive | – | –
Cc1c(C(=O)NCC(c2ccco2)N(C)C)oc2c(Cl)cccc12 (centres undefined) | inactive | inactive | inactive | inactive | 94% (active) | 70% (active) | inactive | inactive | inactive | inactive | inactive | inactive | – | inactive | inactive | inactive | – | inactive | –
CCOc1cc(/C=C2\C(=N)N3N=CSC3=NC2=O)ccc1OS(=O)(=O)c1ccccc1 | inactive | inactive | inactive | inactive | 96% (active) | – | inactive | inactive | inactive | inactive | inactive | inactive | 16.2% (active) | inactive | inactive | inactive | inactive | – | –
Brc1ccc(CN2C3=NCCCN3c3ccccc32)cc1 | inactive | inactive | inactive | inactive | 96% (active) | 75% (active) | inactive | inactive | inactive | inactive | inactive | inactive | 9.36% (active) | inactive | inactive | inactive | – | – | –
O=C1/C(=C/c2ccccc2Cl)SC(=S)N1CCCC(=O)N(CCO)c1ccccc1 | inactive | inactive | inactive | inactive | 83% (active) | 50% (active) | inactive | inactive | inactive | inactive | inactive | inactive | 24.9% (active) | inactive | inactive | inactive | – | – | –
O=C(Nc1ccnn1C1CCN(CCCC2CCCC2)CC1)c1ccccc1Cl | inactive | inactive | inactive | inactive | 97% (active) | – | inactive | inactive | inactive | inactive | inactive | inactive | – | inactive | inactive | inactive | inactive | inactive | –
COc1ccc(CN2CCN(C(=O)c3ccc(F)cc3)CC2)c(OC)c1 | inactive | inactive | inactive | inactive | 93% (active) | 57% (active) | inactive | inactive | inactive | inactive | inactive | inactive | 35.3% (active) | inactive | inactive | inactive | – | – | –
COc1ccc(F)cc1C(=O)C1CCCN(Cc2ccc3c(c2)OCCO3)C1 (centres undefined) | inactive | inactive | inactive | inactive | 94% (active) | – | inactive | inactive | inactive | inactive | inactive | inactive | 38.7% (active) | inactive | inactive | inactive | inactive | – | –
CCc1ccc2nc3nc(C)cc(C)c3c(N)c2c1 | inactive | inactive | inactive | inactive | 96% (active) | 41% (active) | inactive | inactive | – | inactive | inactive | inactive | 15.6% (active) | inactive | inactive | inactive | – | – | 27% (active)
CC1(C)CC2CC(C)(CN2CC(O)COc2ccccc2)C1 (centres undefined) | inactive | inactive | inactive | inactive | 86% (active) | – | inactive | inactive | inactive | inactive | inactive | inactive | – | inactive | inactive | inactive | inactive | inactive | –
CSCCNCc1cn(-c2ccc(F)cc2F)nc1-c1ccccc1C | inactive | inactive | inactive | inactive | 91% (active) | – | inactive | inactive | inactive | inactive | inactive | inactive | – | inactive | inactive | inactive | inactive | inactive | –
c1ccc(COC(CN2CCCCCC2)CN2CCCCCC2)cc1 | inactive | inactive | inactive | inactive | 93% (active) | – | inactive | inactive | inactive | inactive | inactive | inactive | 31.1% (active) | inactive | inactive | inactive | inactive | – | –
CCN(CC)Cc1cc(CCNC(=O)c2ccc(Cl)cc2)ccc1O | inactive | inactive | inactive | inactive | 97% (active) | 75% (active) | inactive | inactive | inactive | inactive | inactive | inactive | 31.2% (active) | inactive | inactive | inactive | – | – | –
